# According to PubChem BioAssay:
# Active and inactive are the calls of the source.
# Experiments:
# [1] = tested on: PRMT1 (protein arginine N-methyltransferase 1); experiment: PRMT1 binders on small-molecule microarrays, primary screen, biochemical, small-molecule microarray, 635 nm fluorescence (AID 1088); conditions: small-molecule microarray binding, higher = more signal;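 further: binding of Prmt1 protein to compounds spotted on small-molecule microarray slides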
# [2] = yeast growth modulation, basal conditions, primary screen, YJM789 clinical isolate, OD600, 24 h (AID 1089);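 further: growth of clinical yeast isolate S. cerevisiae YJM 789 seeded 1000 cells per well; test concentration not given here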; conditions: S. cerevisiae YJM789 growth, higher = more signal, called active from +8 up or from −8 down
# [3] = fission yeast growth modulation, primary screen, strain 972, OD600, 24 h, no modulator (AID 1090);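 further: basal condition with compound alone and no growth modifier present; test concentration not given here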; conditions: S. pombe 972 growth, higher = more signal, called active from +8 up or from −8 down
# [4] = S. cerevisiae growth modulation with rapamycin, primary screen, strain BY4716, OD600, 96 h (AID 1091); conditions: higher = more signal, called active from +8 up or from −8 down; further: test concentration not given here
# [5] = biological target: Torsin-1A-interacting protein 2 (Homo sapiens) (UniProt Q8NFQ8); experiment: LULL1 binders on small-molecule microarray, primary screen, cell lysate, human LULL1 lysate, 635/667 nm fluorescence (AID 1092); conditions: hLULL1 lysate binding, 635 nm fluorescence, higher = more signal;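 further: probe is lysate of COS7 cells overexpressing human LULL1; score merges per-feature 667 nm fluorescence with signal-to-noise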
# Torsin-1A-interacting protein 2 (Homo sapiens), sequence (Q8NFQ8 whole entry, looked up): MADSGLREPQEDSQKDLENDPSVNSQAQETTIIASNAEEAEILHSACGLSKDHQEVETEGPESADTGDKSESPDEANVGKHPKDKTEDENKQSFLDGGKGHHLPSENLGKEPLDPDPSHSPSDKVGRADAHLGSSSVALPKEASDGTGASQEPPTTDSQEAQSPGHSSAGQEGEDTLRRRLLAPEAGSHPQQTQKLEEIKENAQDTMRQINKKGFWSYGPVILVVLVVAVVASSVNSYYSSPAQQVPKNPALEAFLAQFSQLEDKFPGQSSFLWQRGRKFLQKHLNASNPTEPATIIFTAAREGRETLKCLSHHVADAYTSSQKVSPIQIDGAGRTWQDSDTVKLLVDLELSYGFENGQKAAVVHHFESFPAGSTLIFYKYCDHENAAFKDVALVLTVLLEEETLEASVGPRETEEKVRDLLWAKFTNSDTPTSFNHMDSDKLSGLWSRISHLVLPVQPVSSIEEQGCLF
# [6] = E. coli growth modulation, two-sided OD650, primary screen, E. coli filamentation project, strain DRC41, 24 h (AID 1093); conditions: OD650, 24 h, higher = more signal, called active from +8 up or from −8 down;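 further: MC1000 strain lacking acrAB efflux and sulA so SOS filamentation is blocked; test concentration not given here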
# [7] = small-molecule microarray binders of probe aLefty2, primary screen, biochemical, biotinylated probe, 635/667 nm fluorescence (AID 1094); conditions: higher = more signal;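 further: score merges spot fluorescence near 667 nm with spot signal-to-noise ratio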
# [8] = tested on: Noggin (protein binding on small-molecule microarray); experiment: Noggin binders on small-molecule microarray, primary screen, biochemical, 635/667 nm fluorescence (AID 1095); conditions: 635 nm fluorescence, higher = more signal;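 further: score merges 667 nm feature fluorescence with signal to noise over triplicate slides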
# [9] = biological target: Neurogenic locus notch homolog protein 3 (Homo sapiens) (UniProt Q9UM47); experiment: NOTCH3 binders on small-molecule microarray, primary screen, biochemical, 635/667 nm fluorescence (AID 1096); conditions: NOTCH3 binding, 635 nm fluorescence, higher = more signal
# Neurogenic locus notch homolog protein 3 (Homo sapiens), sequence (Q9UM47 whole entry, looked up): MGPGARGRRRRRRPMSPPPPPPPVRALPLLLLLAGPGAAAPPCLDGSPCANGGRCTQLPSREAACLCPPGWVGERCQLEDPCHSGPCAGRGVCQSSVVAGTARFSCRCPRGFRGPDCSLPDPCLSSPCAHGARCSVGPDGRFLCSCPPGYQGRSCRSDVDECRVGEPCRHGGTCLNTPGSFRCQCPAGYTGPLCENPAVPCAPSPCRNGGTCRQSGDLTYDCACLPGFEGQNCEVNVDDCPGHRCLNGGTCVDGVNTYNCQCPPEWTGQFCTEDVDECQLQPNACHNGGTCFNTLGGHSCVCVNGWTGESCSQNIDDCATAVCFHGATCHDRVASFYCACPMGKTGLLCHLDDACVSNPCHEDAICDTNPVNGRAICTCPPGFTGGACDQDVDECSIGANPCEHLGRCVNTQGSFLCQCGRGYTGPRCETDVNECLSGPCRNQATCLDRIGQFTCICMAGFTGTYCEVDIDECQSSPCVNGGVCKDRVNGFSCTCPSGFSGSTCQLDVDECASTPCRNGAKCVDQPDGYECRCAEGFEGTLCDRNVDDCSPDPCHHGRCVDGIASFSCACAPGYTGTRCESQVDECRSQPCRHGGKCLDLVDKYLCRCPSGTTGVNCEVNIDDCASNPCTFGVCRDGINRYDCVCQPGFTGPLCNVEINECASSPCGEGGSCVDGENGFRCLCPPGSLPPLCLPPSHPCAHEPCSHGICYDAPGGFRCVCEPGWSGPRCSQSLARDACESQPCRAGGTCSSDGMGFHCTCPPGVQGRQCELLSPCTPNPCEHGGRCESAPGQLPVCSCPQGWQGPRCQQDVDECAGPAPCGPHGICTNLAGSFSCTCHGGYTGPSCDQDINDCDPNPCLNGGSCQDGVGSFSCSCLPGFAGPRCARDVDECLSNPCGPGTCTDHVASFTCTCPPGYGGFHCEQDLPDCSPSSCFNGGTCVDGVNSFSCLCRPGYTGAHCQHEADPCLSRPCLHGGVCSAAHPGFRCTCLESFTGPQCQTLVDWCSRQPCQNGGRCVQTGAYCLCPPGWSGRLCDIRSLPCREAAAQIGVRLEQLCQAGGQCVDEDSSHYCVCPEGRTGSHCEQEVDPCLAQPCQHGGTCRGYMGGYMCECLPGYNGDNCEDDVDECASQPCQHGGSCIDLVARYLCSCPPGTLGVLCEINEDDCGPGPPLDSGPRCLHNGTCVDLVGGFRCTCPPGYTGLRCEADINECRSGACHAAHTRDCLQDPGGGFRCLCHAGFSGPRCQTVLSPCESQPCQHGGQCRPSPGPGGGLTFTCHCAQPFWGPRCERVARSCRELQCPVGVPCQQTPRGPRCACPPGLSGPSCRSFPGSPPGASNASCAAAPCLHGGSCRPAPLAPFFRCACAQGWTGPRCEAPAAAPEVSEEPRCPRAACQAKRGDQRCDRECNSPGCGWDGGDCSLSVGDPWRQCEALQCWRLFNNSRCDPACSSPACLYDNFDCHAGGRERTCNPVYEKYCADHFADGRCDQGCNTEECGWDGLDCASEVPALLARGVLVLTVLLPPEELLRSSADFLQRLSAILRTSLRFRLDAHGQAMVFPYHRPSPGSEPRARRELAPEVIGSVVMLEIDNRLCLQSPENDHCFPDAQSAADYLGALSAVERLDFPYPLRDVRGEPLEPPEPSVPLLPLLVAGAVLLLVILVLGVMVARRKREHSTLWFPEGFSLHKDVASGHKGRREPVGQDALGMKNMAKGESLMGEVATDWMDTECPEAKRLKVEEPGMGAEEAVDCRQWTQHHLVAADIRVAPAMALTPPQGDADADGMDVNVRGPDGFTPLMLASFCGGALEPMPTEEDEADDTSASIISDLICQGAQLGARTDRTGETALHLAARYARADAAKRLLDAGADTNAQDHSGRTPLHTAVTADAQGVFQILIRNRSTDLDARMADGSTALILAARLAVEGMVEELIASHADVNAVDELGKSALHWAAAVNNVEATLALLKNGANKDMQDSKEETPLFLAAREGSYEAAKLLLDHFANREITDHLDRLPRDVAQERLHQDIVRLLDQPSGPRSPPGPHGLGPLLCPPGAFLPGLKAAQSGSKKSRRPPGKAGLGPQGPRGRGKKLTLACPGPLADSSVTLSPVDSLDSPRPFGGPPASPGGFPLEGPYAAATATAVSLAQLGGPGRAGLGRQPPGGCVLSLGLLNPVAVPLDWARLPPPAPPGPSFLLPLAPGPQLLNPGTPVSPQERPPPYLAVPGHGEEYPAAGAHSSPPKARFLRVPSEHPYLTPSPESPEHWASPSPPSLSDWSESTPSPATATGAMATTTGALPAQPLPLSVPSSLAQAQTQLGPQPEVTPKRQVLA
# [10] = small-molecule microarray binders of probe aEGFR, primary screen, biochemical, biotinylated probe, 635/667 nm fluorescence (AID 1097); conditions: higher = more signal;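 further: probe is a biotinylated anti-EGFR antibody binding compounds printed on slides; score combines fluorescence near 667 nm and signal to noise of each spot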
# [11] = tested on: Plasmodium falciparum Sir2 (PF13_0152, Sir2A); experiment: pfSir2 binders on small-molecule microarrays, primary screen, biochemical, small-molecule microarray, 635 nm fluorescence (AID 1098); conditions: small-molecule microarray binding, fluorescence 635 nm; higher = more signal;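 further: score merges spot fluorescence intensity with its signal-to-noise ratio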
# [12] = small-molecule microarray binders of probe aDKK1, primary screen, biochemical, biotinylated probe, 635/667 nm fluorescence (AID 1099); conditions: higher = more signal;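 further: score merges 667nm spot fluorescence with signal to noise across triplicate slides; reference of the scale not given here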
# [13] = small-molecule microarray binders of probe aCHRDL2, primary screen, biochemical, biotinylated probe, 635/667 nm fluorescence (AID 1100); conditions: higher = more signal
# [14] = splicing luciferase reporter signal modulators, primary screen, spliceosome inhibition project, cell-based, HEK293, splice +/- reporter (AID 1101); conditions: luminescence, 24 h, higher = more signal, called active from +8 up or from −8 down;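 further: HEK293 cells carrying a splicing-competent luciferase reporter gene; test concentration not given here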
# [15] = biological target: Fibroblast growth factor 10 (Homo sapiens) (UniProt O15520); experiment: FGF10 binders on small-molecule microarrays, primary screen, biochemical, small-molecule microarray, 635 nm fluorescence (AID 1102); conditions: FGF10 binding, fluorescence 635 nm, higher = more signal
# Fibroblast growth factor 10 (Homo sapiens), sequence (O15520 whole entry, looked up): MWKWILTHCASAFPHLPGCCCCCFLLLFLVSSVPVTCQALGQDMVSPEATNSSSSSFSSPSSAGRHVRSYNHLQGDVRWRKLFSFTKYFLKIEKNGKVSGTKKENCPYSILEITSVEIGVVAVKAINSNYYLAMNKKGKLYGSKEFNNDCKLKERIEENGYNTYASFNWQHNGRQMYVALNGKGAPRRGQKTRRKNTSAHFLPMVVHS
# [16] = tested on: glycogen synthase kinase-3 (GSK3A per assay name; protocol says GSK3B); experiment: GSK3 binders on small-molecule microarrays, primary screen, biochemical, small-molecule microarray, 635 nm fluorescence, GSK3A (AID 1103); conditions: small-molecule microarray binding, fluorescence 635 nm; higher = more signal; further: the record names both GSK3A and GSK3B
# [17] = biological target: Epidermal growth factor receptor (Homo sapiens) (UniProt P00533); experiment: EGFR binders on small-molecule microarrays, primary screen, biochemical, small-molecule microarray, 635 nm fluorescence (AID 1104); conditions: EGFR binding, higher = more signal;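 further: score merges 667 nm emission intensity with spot signal to noise over triplicate slides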
# Epidermal growth factor receptor (Homo sapiens), sequence (P00533 whole entry, looked up): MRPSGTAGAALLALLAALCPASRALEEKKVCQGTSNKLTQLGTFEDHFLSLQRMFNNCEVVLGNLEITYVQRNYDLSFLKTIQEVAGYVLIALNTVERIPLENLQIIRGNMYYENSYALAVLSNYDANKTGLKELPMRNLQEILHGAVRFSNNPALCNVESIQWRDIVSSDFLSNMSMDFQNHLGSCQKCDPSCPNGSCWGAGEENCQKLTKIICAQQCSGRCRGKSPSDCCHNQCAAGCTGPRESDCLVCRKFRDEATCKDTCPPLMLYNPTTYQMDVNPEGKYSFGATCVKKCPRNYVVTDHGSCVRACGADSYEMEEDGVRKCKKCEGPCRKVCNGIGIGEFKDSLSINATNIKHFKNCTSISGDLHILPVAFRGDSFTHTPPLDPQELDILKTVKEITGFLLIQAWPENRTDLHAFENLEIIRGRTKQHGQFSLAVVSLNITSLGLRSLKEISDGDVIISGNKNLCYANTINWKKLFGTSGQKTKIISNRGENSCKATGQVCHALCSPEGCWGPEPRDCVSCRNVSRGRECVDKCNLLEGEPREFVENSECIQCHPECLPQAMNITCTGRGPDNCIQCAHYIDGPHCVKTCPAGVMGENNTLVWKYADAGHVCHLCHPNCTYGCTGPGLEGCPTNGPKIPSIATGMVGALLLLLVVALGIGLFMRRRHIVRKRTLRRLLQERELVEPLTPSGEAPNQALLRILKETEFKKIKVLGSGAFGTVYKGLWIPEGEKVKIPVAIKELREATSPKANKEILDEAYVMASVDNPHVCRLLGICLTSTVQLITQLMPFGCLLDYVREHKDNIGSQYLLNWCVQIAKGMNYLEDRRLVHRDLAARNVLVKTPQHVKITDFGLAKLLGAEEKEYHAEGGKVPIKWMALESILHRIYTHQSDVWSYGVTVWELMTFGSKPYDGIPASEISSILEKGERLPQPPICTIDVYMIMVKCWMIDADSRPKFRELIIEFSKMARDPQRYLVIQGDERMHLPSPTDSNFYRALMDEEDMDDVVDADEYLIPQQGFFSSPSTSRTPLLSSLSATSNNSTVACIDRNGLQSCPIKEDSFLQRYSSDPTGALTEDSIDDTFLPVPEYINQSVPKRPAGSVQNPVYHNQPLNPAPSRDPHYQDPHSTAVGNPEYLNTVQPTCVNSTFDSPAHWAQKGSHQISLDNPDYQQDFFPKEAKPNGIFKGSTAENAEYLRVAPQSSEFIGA
# [18] = biological target: Follistatin-related protein 3 (Homo sapiens) (UniProt O95633); experiment: FSTL3 binders on small-molecule microarrays, primary screen, biochemical, small-molecule microarray, 635 nm fluorescence (AID 1105); conditions: FSTL3 binding, higher = more signal;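 further: score merges emission near 667 nm and signal to noise per printed spot across three slides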
# Follistatin-related protein 3 (Homo sapiens), sequence (O95633 whole entry, looked up): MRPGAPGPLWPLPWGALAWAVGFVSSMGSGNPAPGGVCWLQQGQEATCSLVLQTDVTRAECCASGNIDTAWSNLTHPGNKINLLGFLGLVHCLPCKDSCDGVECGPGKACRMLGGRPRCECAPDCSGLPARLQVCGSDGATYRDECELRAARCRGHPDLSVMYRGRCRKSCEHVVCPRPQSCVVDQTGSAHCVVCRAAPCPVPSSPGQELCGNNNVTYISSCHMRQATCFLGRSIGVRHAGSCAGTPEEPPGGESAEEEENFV
# [19] = biological target: Dickkopf-related protein 1 (Homo sapiens) (UniProt O94907); experiment: DKK1 binders on small-molecule microarrays, primary screen, biochemical, small-molecule microarray, 635 nm fluorescence scan (AID 1106); conditions: DKK1 binding, higher = more signal;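 further: score merges emission near 667 nm with signal to noise over three replicate slides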
# Dickkopf-related protein 1 (Homo sapiens), sequence (O94907 whole entry, looked up): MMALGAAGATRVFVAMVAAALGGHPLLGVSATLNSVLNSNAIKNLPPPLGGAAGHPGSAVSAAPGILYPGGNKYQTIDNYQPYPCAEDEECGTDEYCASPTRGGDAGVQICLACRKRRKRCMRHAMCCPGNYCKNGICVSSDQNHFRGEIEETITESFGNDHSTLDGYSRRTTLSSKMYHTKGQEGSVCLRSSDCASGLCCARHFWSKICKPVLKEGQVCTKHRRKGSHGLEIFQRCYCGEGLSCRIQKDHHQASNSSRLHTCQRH
# [20] = tested on: Inhibin beta A chain (activin A); experiment: INHBA (activin A) binders on microarrays, primary screen, biochemical, small-molecule microarray, 635 nm fluorescence scan (AID 1107); conditions: small-molecule microarray binding, higher = more signal;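 further: mouse activin A protein probed at 4.33 µg/mL on printed slides; score merges bound-protein fluorescence near 667 nm with spot signal-to-noise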
Structure (SMILES),composite z-score [1],z-score [2],z-score [3],z-score [4],composite z-score [5],z-score [6],composite z-score [7],composite z-score [8],composite z-score [9],composite z-score [10],composite z-score [11],composite z-score [12],composite z-score [13],z-score [14],composite z-score [15],composite z-score [16],composite z-score [17],composite z-score [18],composite z-score [19],composite z-score [20]
[N-]=[N+]=Nc1ccccc1C[C@@]1(C(=O)O)N=C(c2ccc(OCCCO)cc2)O[C@@H]1c1ccccc1N=[N+]=[N-],1.39,-1.05 (inactive),-0.613 (inactive),-1.67 (inactive),3.04,-0.679 (inactive),0.255,-0.414,1.09,0.0998,1.46,1.16,1.32,-0.469 (inactive),0.285,1.11,-0.383,0.626,-0.435,1.29
C=C[C@@H](OC)[C@H](OC(=O)Nc1ccc(SC)cc1)c1ccc(OCCO)cc1,1.13,0.456 (inactive),-0.675 (inactive),0.0094 (inactive),2.11,0.0144 (inactive),-0.057,0.822,0.82,-0.039,1.4,0.0622,0.527,1.46 (inactive),0.887,0.64,0.419,0.839,0.444,0.0469
COc1ccc([Si](C)(C)[C@@H]2[C@@H](CC(=O)N3Cc4ccccc4C[C@H]3CO)O[C@]3(C(=O)N(c4ccccc4)c4ccccc43)[C@H]2C)cc1,1.41,1.18 (inactive),1.4 (inactive),2.93 (inactive),1.88,0.774 (inactive),0.541,1.71,1.05,0.13,2.04,0.713,0.449,-0.0709 (inactive),1.09,1.26,0.799,1.37,1.1,0.816
CC(C)[C@H]1NC(=O)[C@@]23C(=O)N[C@@H](Cc4ccccc4)C2[C@H](C)[C@@]2(C)O[C@H]2C3/C=C/CCC/C=C/CNC(=O)[C@H](Cc2ccccc2)NC1=O (stereo not given in full),0.776,0.249 (inactive),-1.4 (inactive),-0.622 (inactive),2.47,0.139 (inactive),-0.232,1.22,0.419,-0.161,1.39,-0.339,-0.32,0.286 (inactive),0.106,0.291,-0.023,0.0435,0.147,0.943
COC(=O)[C@@]1(Cc2ccccc2CN=[N+]=[N-])N=C(c2ccc(OCCCO)cc2)O[C@H]1c1ccccc1CN=[N+]=[N-],0.812,0.84 (inactive),1.96 (inactive),35.5 (active),1.3,0.478 (inactive),-0.0458,-0.56,-0.498,-0.21,1.32,-0.0486,1.02,-1.34 (inactive),-0.304,-0.568,-1.48,-0.774,-1.02,-0.0879
O=C1C2C=CC(C(O)C=Cc3ccc([N+](=O)[O-])cc3)N(Nc3ccccc3)C2C(=O)N1c1ccccc1 (stereo not given),1.33,0.431 (inactive),0.102 (inactive),-0.19 (inactive),2.78,-0.608 (inactive),0.349,0.505,1.04,-0.0238,1.37,-0.0814,0.689,0.649 (inactive),1.07,1.16,0.244,1.31,0.419,1.06
CN1C=C(C(=O)OCCS(C)(=O)=O)C(C(=O)OCCS(C)(=O)=O)=CC(c2ccc(CO)cc2)=CC1c1cccs1 (stereo not given),0.568,0.379 (inactive),-3.74 (inactive),0.148 (inactive),2.01,0.326 (inactive),-0.116,0.484,0.407,-0.0594,0.76,0.162,0.102,0.497 (inactive),0.588,0.499,0.294,0.226,-0.0496,1.47
C=C(C(=O)CC[C@@H](OC(=O)c1ccccc1-c1ccccc1C(=O)O)c1ccccc1OCCO)C(C)C,1.55,-1.28 (inactive),-0.832 (inactive),-1.88 (inactive),1.14,0.293 (inactive),-0.0617,1.36,1.05,-0.112,1.07,-0.232,-0.463,1.58 (inactive),1.53,0.645,0.354,1.38,0.73,1.26
Cc1ccc(S[C@]2(C(=O)NCC(C)C)CC(=O)N(C3Cc4ccccc4C3)[C@@H]2c2ccc(CO)cc2I)cc1,-0.409,-0.766 (inactive),-1.49 (inactive),1.51 (inactive),0.724,-0.0979 (inactive),0.0349,-1.45,-0.933,-0.294,1.35,-0.126,-0.0156,-0.968 (inactive),-0.767,-0.61,-0.821,0.594,-1.02,0.847
CCOC(=O)C[C@H]1[C@H](OC(=O)c2ccccc2-c2ccccc2)[C@@H](NC(=O)c2ccccc2)c2cc(OCCCO)ccc2N1C(=O)c1ccccc1,0.0302,-0.0764 (inactive),0.587 (inactive),1.58 (inactive),1.22,-1.11 (inactive),-0.214,0.169,0.243,-0.0726,-0.242,0.0316,-0.375,0.0178 (inactive),0.645,0.459,-0.106,0.284,0.169,0.169
